# Source: the supplement of paper PMC13380429
# System: Vero E6 infected with SARS-CoV-2
# Assay: inhibition of SARS-CoV-2 cytopathic effect; higher = more antiviral protection, active = above 15
# Settings: 48 h
SMILES,inhibition of SARS-CoV-2 cytopathic effect (1 nM),inhibition of SARS-CoV-2 cytopathic effect (8.33 nM),inhibition of SARS-CoV-2 cytopathic effect (100 nM),inhibition of SARS-CoV-2 cytopathic effect (833.33 nM),inhibition of SARS-CoV-2 cytopathic effect (10000 nM)
COc1ccc2[nH]c(I)c(CCNC(C)=O)c2c1 [2-iodomelatonin],3.34% (inactive),4.46% (inactive),0.99% (inactive),0.89% (inactive),0.94% (inactive)
O=C(OC(C(F)(F)F)C(F)(F)F)N1CCC(C(O)(c2ccc3c(c2)OCO3)c2ccc3c(c2)OCO3)CC1,-1.87% (inactive),0.04% (inactive),-0.31% (inactive),-1.03% (inactive),0.49% (inactive)
CN1C2CCCC1CC(NC(=O)c1nn(C)c3ccccc13)C2 (stereo not given) [granisetron],3.53% (inactive),4.21% (inactive),-1.14% (inactive),-2.63% (inactive),-4.21% (inactive)
Cc1ncc(COP(=O)([O-])[O-])c(CN(CCN(CC(=O)O)Cc2c(COP(=O)([O-])O)cnc(C)c2O)CC(=O)O)c1O.[Mn].[Na+].[Na+].[Na+] [Mangafodipir (trisodium)],-2.31% (inactive),-3.12% (inactive),-2.65% (inactive),-1.43% (inactive),-3.61% (inactive)
C[C@]12CCC(=O)C[C@@H]1CC[C@@H]1[C@@H]2CC[C@]2(C)C=CC[C@@H]12 [androstenone],-0.13% (inactive),-0.62% (inactive),-1.17% (inactive),0.87% (inactive),-0.03% (inactive)
Cc1ccc(CCCO)c(NCc2ccc3nc(NCCCN4CCOCC4)n(Cc4nc(C)ccc4O)c3c2)c1,0.48% (inactive),-0.28% (inactive),-0.6% (inactive),-1.09% (inactive),-1.76% (inactive)
COc1cc(C(=S)N2CCOCC2)ccc1O [vanitiolide],-0.99% (inactive),-1.31% (inactive),-0.6% (inactive),2.4% (inactive),-0.14% (inactive)
O=C(O)[C@H]1CN(C/C=C/P(=O)(O)O)CCN1 [midafotel],-2.43% (inactive),-0.69% (inactive),0.17% (inactive),1.03% (inactive),3.52% (inactive)
Oc1ccc(C(O)CNCCCCCCNCC(O)c2ccc(O)c(O)c2)cc1O (stereo not given) [hexoprenaline],-3.2% (inactive),0.65% (inactive),2.27% (inactive),-1.49% (inactive),-2.87% (inactive)
NC(=O)Nc1cc(-c2cccc(F)c2)sc1C(=O)N[C@H]1CCCNC1,-2.18% (inactive),0.53% (inactive),-2.2% (inactive),-4.24% (inactive),-19.5% (inactive)
CCOC(CN1CCN(CC(C)C(=O)c2ccccc2)CC1)c1ccccc1 (stereo not given) [eprazinone],-5.33% (inactive),-3.53% (inactive),-2.2% (inactive),1.64% (inactive),0.89% (inactive)
Nc1ccc(/N=N/c2ccccc2)c(N)n1 [phenazopyridine],1.34% (inactive),0.46% (inactive),0.72% (inactive),1.24% (inactive),0.27% (inactive)
CO/N=C1\CN(c2nc3c(cc2F)c(=O)c(C(=O)O)cn3C2CC2)CC1CN (stereo not given) [gemifloxacin],-4.74% (inactive),-3.09% (inactive),0.76% (inactive),1.02% (inactive),5.76% (inactive)
CC1CC(OC(=O)C(O)c2ccccc2)CC(C)(C)N1C (stereo not given) [eucatropine],0.81% (inactive),3.45% (inactive),1.74% (inactive),0.69% (inactive),0% (inactive)
COc1ccc2[nH]c3c(-c4cccc5ccccc45)nccc3c2c1,-2.63% (inactive),0.26% (inactive),-0.2% (inactive),-4.62% (inactive),-2.93% (inactive)
CC(=O)c1cc([N+](=O)[O-])c(Sc2ccc(F)cc2F)s1,-0.55% (inactive),1.74% (inactive),0.23% (inactive),-0.14% (inactive),19.6% (active)
CC/C=C\C/C=C\C/C=C\C/C=C\C/C=C\C/C=C\CCC(=O)OCC [doconexent-ethyl-ester],-1.67% (inactive),0.01% (inactive),0.45% (inactive),0.72% (inactive),0.36% (inactive)
CC1=C(CC(=O)O)c2cc(F)ccc2/C1=C\c1ccc(S(C)(=O)=O)cc1 [exisulind],-5.21% (inactive),-2.14% (inactive),-3.65% (inactive),0.09% (inactive),-2.3% (inactive)
